An excerpt weighted towards active compounds, which were near 21% of everything screened.
NS1 inh – influenza NS1 inhibition; AID 2326; Potency, µM (highest dose often 46.1 µM), for the others: top-dose activity, positive = more growth; 270,000 compounds, 0.4% hits; calls by dose curve; note: potency is the fitted concentration of half-maximal effect; actives are rising curves; nearly all actives have a fitted effect of over 50% in size
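Compounds were scored for reversing the slow growth caused by influenza A NS1 in S. cerevisiae, measured by optical density at 600 nm. Assay medium contained 2% galactose at pH 6.0; NS1-free yeast of the same strain were the positive control.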
Shiga inhibitor – inhibitors of Shiga toxin in Vero cells | inhibition, % at 38.7 µM | AID 2315 | Vero cells, Shiga toxin protein synthesis inhibition reporter | 290,000 compounds, 9.2% hits; in the data active = inhibition mostly above about 28%, no sharp cut-off; inactive = mostly below about 43%; note: 0% is about no effect
Giardia FBPA inh – inhibitors of Giardia lamblia fructose-1,6-bisphosphate aldolase | 290,000 compounds, 0.71% hits | Potency, µM (series often up to 59.6 µM), for inactives: at the top dose activity, negative = inhibition, hits mostly inhibitors | A8B2U2 | purified Giardia FBPA; note: potency is the fitted concentration of half-maximal effect; % is set by controls: 0 for no effect and ±100 for the full control effect; nearly all actives have a fitted effect of over 55% in size
Target sequence (A8B2U2 whole entry, looked up): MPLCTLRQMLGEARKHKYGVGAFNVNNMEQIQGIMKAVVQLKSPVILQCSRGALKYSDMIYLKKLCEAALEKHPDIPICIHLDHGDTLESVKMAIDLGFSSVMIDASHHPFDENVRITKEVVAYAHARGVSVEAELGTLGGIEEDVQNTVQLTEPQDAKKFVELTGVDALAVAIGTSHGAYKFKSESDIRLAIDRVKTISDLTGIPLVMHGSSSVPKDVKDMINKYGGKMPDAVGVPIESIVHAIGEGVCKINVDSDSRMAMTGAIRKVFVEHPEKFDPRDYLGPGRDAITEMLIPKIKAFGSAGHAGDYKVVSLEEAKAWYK
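40 nM FBPA preincubated 10 min at RT with compound (up to 57.5 uM final), then substrate plus GAPDH/TPI/NAD/arsenate coupling and diaphorase/resazurin added. Fluorescence read after 20 min at RT, 525/598 nm.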
Pf growth 96h – inhibits malaria parasite growth, 96 h. P. falciparum luciferase reporter growth, 96 h. Potency, µM (series often up to 28.7 µM), for inactives: at the top dose activity change, negative = inhibition, usual class: inhibitors. 320,000 compounds, 6.9% hits. AID 504834; note: potency is the fitted concentration of half-maximal effect; % is set by controls: 0 for no effect and ±100 for the full control effect
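Readout is luminescence from an integrated firefly luciferase in P. falciparum. Red cells, 2% hematocrit and 0.05% parasitemia final, were cultured with compound through two parasite generations (96 hours) at 37 C, 5% CO2.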
Pf growth 48h – inhibits P. falciparum growth in the first generation, 48 h. P. falciparum luciferase growth in erythrocytes, 48 h. Potency, µM (top dose mostly 28.7 µM), inactives show top-dose activity change, negative = inhibition, usual class: inhibitors. 310,000 compounds, 5.9% hits. AID 504832; note: potency is the fitted concentration of half-maximal effect; % is set by controls: 0 for no effect and ±100 for the full control effect
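Luminescence readout; reporter = integrated firefly luciferase in P. falciparum. RBC culture at 2% hematocrit, 0.1% parasitemia final, 37 C/5% CO2; decreased signal taken as growth inhibition.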
Cycloheximide cs – counter-screen for Shiga toxin inhibitors: cycloheximide protein synthesis inhibition; cell reporter, cycloheximide protein synthesis inhibition counterscreen; max response, %; 300,000 compounds, 12% hits; in the data active = max response mostly above about 13%, no sharp cut-off; inactive = mostly below about 14%; note: read at 38.3 µM for the half of the compounds with a filed dose; 0% is about no effect
Active calls of the source: *; i = inactive; ? = inconclusive; . = not tested or not shown; [ ] = dose if it differs, or a comment. Unless noted, calls come from the whole dose curve; as a rule, active = well fitted curve in the direction sought with a large enough effect; inconclusive = small, poorly fitted or top-dose-only effect, or another doubt; inactive = no such curve, though single readings can be large; an effect the other way counts as inactive or inconclusive.

SMILES	NS1 inh	Shiga inhibitor	Giardia FBPA inh	Pf growth 96h	Pf growth 48h	Cycloheximide cs
CNC(=O)Cn1ncc2c(C)n(Cc3ccc(C)cc3)c(C)c2c1=O	2%	-8	-1%	33%	-16%	-2
CN(C)S(=O)(=O)c1cccc(NC(=S)N/N=C/c2cc(Br)ccc2O)c1	-1%	28	18%	?	2.1µM*	14
COc1ccc(C(=O)N(C)Cc2ccccn2)cc1OC1CCN(C(C)C)CC1	0%	-13	.	12%	16%	9
COc1nnc(-c2ccccc2)s1	8%	41*	5%	13%	17%	15
CCC1=Nc2ccccc2NC2=C1C(=O)CCC2	-4%	77*	?	-17%	-9%	30*
COC(=O)c1[nH]c2cc(C)ccc2c1NC(=O)CN1CCCc2ccccc21	12%	i	.	?	?	48*
CCOc1ccc(N2C(=O)C(CC(=O)Nc3ccccc3)N(Cc3ccccn3)C2=S)cc1 (stereo not given)	.	16	-13%	9.3µM*	?	-3
COc1ccc2c(c1)CC/C(=C\c1ccc(OC)c(Cn3cccn3)c1)C2=O	-51%	23	-17%	.	.	26
COc1ccccc1-c1cc(C(=O)NC(C)c2ccccc2)no1 (stereo not given)	-42%	-18	-5%	?	?	7
CC(C)(C)c1nc2ccc([N+](=O)[O-])cc2[nH]1	.	20	-3%	89%	21%	-4
Cc1ccc(NC(=O)CSc2nn(-c3ccccc3)c(=S)s2)cc1S(=O)(=O)N(C)C	8%	15	-2%	3.3µM*	?	10
COc1cc(/C=C/C(=O)Nc2cc(S(=O)(=O)N3CCOCC3)ccc2N2CCCC2)cc(OC)c1OC	.	1	-10%	-5%	?	-3
CCN1CCCC1Cn1cnc2c([nH]c3ccc(OC)cc32)c1=O (stereo not given)	-7%	19	-15%	0%	20%	1
CCCSc1nc2c3c(sc2c(=O)[nH]1)CC(C)(CC)OC3 (stereo not given)	0%	-9	1%	1%[5.75 µM]	1%	7
CN(C)C1=NC[C@H](Cc2ccccc2)N1CC1CCC(C(C)(C)C)CC1 (stereo not given in full)	10%	-3	0%	?	?	2
O=C1C2C3C=CC(CC3)C2C(=O)N1/N=C/c1c(O)ccc2ccccc12 (stereo not given)	6%	-11	12%	10%	27%	7
NC(=O)c1ccccc1NC(=O)CSc1nc2ccccc2c(=O)[nH]1	6%	2	.	-23%	3%	-4
CCc1ccc2c(CC(=O)Nc3cccc(S(=O)(=O)N4CCOCC4)c3)coc2c1	.	.	.	-77%	?	.
O=[N+]([O-])c1ccc(CNc2ccc(Cl)cc2)s1	-59%	28	15%	?	-22%	13*
Cc1ccc(/C=N/NC(=O)C2(C)CC2(Br)Br)cc1 (stereo not given)	1%	38	3%	?	3%	13*
C/C(=N\Nc1ccc(Cl)c(C(=O)O)c1)c1ccc(N2CCOCC2)cc1	6%	156*	6%	2%	38%	118*
CCCCS(=O)(=O)N1CN(S(=O)(=O)CCCC)C2NC(=O)NC21 (stereo not given)	?	22	13%	114%	36%	45*
Cc1ccc(CN2CCN(Cc3cc4ccccc4o3)CC2CCO)cc1 (stereo not given)	2%	-3	8%	-90%	28%	-1
CCCC(=O)Nc1ccc(NC(=O)c2cc3ccccc3o2)c(OC)c1	20%	.	-10%	-21%	45%	38*
CCCCCCCCCCCCC/C=C/[C@@H](O)[C@H](CO)NC(=O)CCCCC	.	21	-14%	.	.	2
SMILES	NS1 inh	Shiga inhibitor	Giardia FBPA inh	Pf growth 96h	Pf growth 48h	Cycloheximide cs
Cc1cccc(C(=O)O[C@@H]2[C@H](Cc3ccccc3)NS(=O)(=O)[C@H]3C[C@@H]4C=C[C@]23O4)c1	.	.	.	9.3µM*	?	.
COc1ccc(NC(=O)c2cccc(S(=O)(=O)N3CCN(c4ccccc4)CC3)c2)c(OC)c1	.	.	.	?	10µM*	.
CCc1ccccc1NC(=O)c1cccc(NC(=O)/C=C/c2ccco2)c1	15%	105*	-10%	4%	34%	69*
CCOC(=O)c1ccc(-c2ccc(/C=N/NC(=O)CN(c3ccccc3Cl)S(C)(=O)=O)o2)cc1	-31%	5	-2%	?	-66%	14*
O=C(NCCCNC(=O)c1ccco1)c1ccc(Cl)cc1	4%	86*	14%	0%	52%	32*
CN(CC(=O)Nc1ccccc1-c1ccccc1)C1CCCCC1	-3%	1	7%	106%	?	-3
O=C(Cc1ccc2c(c1)OCCO2)c1c(O)cc(O)cc1O	13%	57*	18%	-1%	40%	32*
Cc1nc2ccc(NC(=O)c3ccccc3)cc2s1	-61%	108*	-3%	0%	20%	30*
Cn1c(-c2ccc3c(c2)OCO3)cc(=O)c2ccccc21	0%	-7	-7%	11%	?	-3
CCOC(=O)COc1ccc2c(c1)C(=O)CC(C)(c1cccnc1)O2 (stereo not given)	-96%	-11	0%	2.1µM*	52%	20
COC(=O)[C@@H](NC(=O)NC1CCCc2ccccc21)C(C)C (stereo not given in full)	-12%	23	5%	29%	-19%	-1
Cc1ccc(-c2nc(CN3CCCCC3CCN3CCCC3=O)c(C)o2)o1 (stereo not given)	2%	24	0%	0%	-8%	-3
Cc1cc(C)n(CC(=O)n2nc(C)cc2C)n1	1%	-5	1%	10µM*	8%	-1
C#CCCCO/N=C1/C[C@@H](O)[C@@H](O)[C@@H]2[C@@H]3C(=O)N([C@@H](C)c4ccccc4)C(=O)[C@H]3CC[C@@H]12	.	.	3%[12.9 µM]	.	.	.
O=C(C[n+]1cc(-c2ccccc2)n2c1CCCCC2)c1ccc(Cl)cc1	3%	17	6%	0.66µM*	1.5µM*	13
COc1ccc(CNC(=O)C(OC(=O)c2cccs2)C(C)C)cc1 (stereo not given)	-6%	-13	11%	25%	18%	-3
O=C(NCCN1C(=O)S/C(=C\c2ccccc2F)C1=O)C1=COCCO1	.	.	.	?	12%	.
Cc1ccc(S(=O)(=O)CCC(=O)Nc2cccc(Cl)c2)cc1	-3%	-8	-12%	22%	1%[0.00184 µM]	-4
Cc1cc(C)nc(N/N=C/c2ccccc2OCc2ccc([N+](=O)[O-])cc2)n1	-1%	59*	-26%	?	?	13
Cc1ccc(-n2c(SCC(=O)OC(C)C)nnc2-c2ccncc2)cc1	-9%	-2	-1%	20%	?	2

Screening data as filed in PubChem BioAssay.
